Results from PubChem BioAssay AID1159580 (chemical genetic matrix, 2015).
The campaign covered roughly 5,500 compounds. About 2,000 (36%) were called active. Not shown: some 18% with an inconclusive outcome. No stated cut-off is given here; in the data, active means normalized growth mostly below about 0.91 (no sharp cut-off); inconclusive means no clear call, values can overlap the other calls; inactive means mostly above about 0.92. The list shows a part of the results.

Assay: chemical genetic growth profiling, strain panel (AID 1159580);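 further: tested at 20 µM; growth read once vehicle control cultures reached saturation at 30 °C; 1 = growth at the plate median or of vehicle wells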
Conditions: S. cerevisiae deletion strains, growth OD

Measured: normalized growth

O=C(NOC(=O)c1ccccc1)c1ccccc1
active: locus YAR019C, strain CDC15, stronger effect = lower value 0.0906 | locus YBL105C, strain PKC1, stronger effect = lower value 0.0874 | locus YBR135W, strain CKS1, stronger effect = lower value 0.0902 | locus YBR136W, strain MEC1, stronger effect = lower value 0.0871 | locus YBR160W, strain CDC28, stronger effect = lower value 0.091 | locus YDL017W, strain CDC7, stronger effect = lower value 0.0875 | locus YDL028C, strain MPS1, stronger effect = lower value 0.0868 | locus YDL101C, strain DUN1, stronger effect = lower value 0.102 | locus YDL108W, strain KIN28, stronger effect = lower value 0.0859 | locus YDL132W, strain cdc53, stronger effect = lower value 0.0913 | locus YDL214C, strain PRR2, stronger effect = lower value 0.0898 | locus YDR052C, strain DBF4, stronger effect = lower value 0.0867 | locus YDR054C, strain cdc34, stronger effect = lower value 0.0943 | locus YDR226W, strain ADK1, stronger effect = lower value 0.0848 | locus YDR477W, strain SNF1, stronger effect = lower value 0.0987 | locus YER123W, strain YCK3, stronger effect = lower value 0.0956 | locus YER133W, strain GLC7, stronger effect = lower value 0.0938 | locus YFL009W, strain cdc4, stronger effect = lower value 0.093 | locus YFL029C, strain CAK1, stronger effect = lower value 0.089 | locus YFR003C, strain YPI1, stronger effect = lower value 0.0861 | locus YFR019W, strain FAB1, stronger effect = lower value 0.101 | locus YFR028C, strain CDC14, stronger effect = lower value 0.0859 | locus YGR040W, strain KSS1, stronger effect = lower value 0.103 | locus YGR052W, strain FMP48, stronger effect = lower value 0.111 | locus YGR092W, strain DBF2, stronger effect = lower value 0.104 | locus YHR030C, strain SLT2, stronger effect = lower value 0.114 | locus YHR079C, strain IRE1, stronger effect = lower value 0.112 | locus YHR082C, strain KSP1, stronger effect = lower value 0.153 | locus YHR205W, strain SCH9, stronger effect = lower value -0.00347 | locus YIL147C, strain SLN1, stronger effect = lower value 0.0859 | locus YJL095W, strain BCK1, stronger effect = lower value 0.107 | locus YJL128C, strain PBS2, stronger effect = lower value 0.097 | locus YJL157C, strain FAR1, stronger effect = lower value 0.0897 | locus YJR016C, strain ILV3, stronger effect = lower value 0.0894 | locus YJR066W, strain TOR1 (second series), stronger effect = lower value 0.0928 | locus YJR066W, strain TOR1, stronger effect = lower value 0.133 | locus YKL048C, strain ELM1, stronger effect = lower value 0.111 | locus YKL067W, strain YNK1, stronger effect = lower value 0.0892 | locus YKL101W, strain HSL1, stronger effect = lower value 0.103 | locus YKL193C, strain SDS22, stronger effect = lower value 0.0889 | locus YKL203C, strain TOR2, stronger effect = lower value 0.097 | locus YLR113W, strain HOG1, stronger effect = lower value 0.138 | locus YLR133W, strain CKI1, stronger effect = lower value 0.0893 | locus YLR403W, strain SFP1, stronger effect = lower value 0.00282 | locus YML070W, strain DAK1, stronger effect = lower value 0.109 | locus YMR001C, strain CDC5, stronger effect = lower value 0.0891 | locus YMR205C, strain PFK2 (second series), stronger effect = lower value 0.0877 | locus YMR277W, strain FCP1, stronger effect = lower value 0.0919 | locus YNL006W, strain LST8, stronger effect = lower value 0.0825 | locus YNL020C, strain ARK1, stronger effect = lower value 0.0971 | locus YNL161W, strain CBK1, stronger effect = lower value 0.0976 | locus YNL183C, strain NPR1, stronger effect = lower value 0.109 | locus YNL207W, strain RIO2, stronger effect = lower value 0.0878 | locus YNL222W, strain SSU72, stronger effect = lower value 0.0863 | locus YNL307C, strain MCK1 (second series), stronger effect = lower value 0.112 | locus YOL078W, strain AVO1, stronger effect = lower value 0.0891 | locus YOL136C, strain PFK27, stronger effect = lower value 0.0994 | locus YOR061W, strain CKA2, stronger effect = lower value 0.0894 | locus YOR119C, strain RIO1, stronger effect = lower value 0.108 | locus YOR231W, strain MKK1, stronger effect = lower value 0.111 | locus YOR329C, strain SCD5, stronger effect = lower value 0.0866 | locus YPL031C, strain PHO85, stronger effect = lower value 0.102 | locus YPL153C, strain RAD53, stronger effect = lower value 0.0967 | locus YPL204W, strain HRR25, stronger effect = lower value 0.1 | locus YPL209C, strain IPL1, stronger effect = lower value 0.0841 | locus YPL256C, strain CLN2, stronger effect = lower value 0.167 | locus YPR025C, strain CCL1, stronger effect = lower value 0.091 | locus YPR106W, strain ISR1, stronger effect = lower value 0.0869 | locus YPR111W, strain DBF20, stronger effect = lower value 0.09 | strain NNK1, stronger effect = lower value 0.0922 | strain TSCII, stronger effect = lower value 0.0892
